Laboratory results taken from PubChem BioAssay AID1445 (SRMLSC, 2008).
Among all 220,000 compounds or so, about 910 (0.41%) were called active.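 The calls were made as follows: active = primary inhibition above the hit cutoff, then over 50% inhibition at one or more dose response concentrations (cut at about 23% in these data, passing the limit was not always enough); inconclusive = conflicting primary data, or primary hits not chosen for dose response; inactive = low primary inhibition, or under 50% at every dose.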 The full list was thinned out, with actives kept by preference. Entries with a potency or affinity are not part of this list.

What follows are compounds tested against Aminopeptidase N (Plasmodium falciparum (isolate 3D7)) (UniProt O96935) (assay: malaria alanyl aminopeptidase activity blockers – biochemical, fluorogenic H-Leu-NHMec substrate, 1536-well (AID 1445;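 also: plate controls were DMSO full reaction for no effect and no enzyme background for full effect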)). Conditions: recombinant M1AAP, H-Leu-NHMec fluorogenic kinetic assay; at 30 µM, active compounds read high unless noted.
Sequence of Aminopeptidase N (Plasmodium falciparum (isolate 3D7)) (O96935 whole entry, looked up): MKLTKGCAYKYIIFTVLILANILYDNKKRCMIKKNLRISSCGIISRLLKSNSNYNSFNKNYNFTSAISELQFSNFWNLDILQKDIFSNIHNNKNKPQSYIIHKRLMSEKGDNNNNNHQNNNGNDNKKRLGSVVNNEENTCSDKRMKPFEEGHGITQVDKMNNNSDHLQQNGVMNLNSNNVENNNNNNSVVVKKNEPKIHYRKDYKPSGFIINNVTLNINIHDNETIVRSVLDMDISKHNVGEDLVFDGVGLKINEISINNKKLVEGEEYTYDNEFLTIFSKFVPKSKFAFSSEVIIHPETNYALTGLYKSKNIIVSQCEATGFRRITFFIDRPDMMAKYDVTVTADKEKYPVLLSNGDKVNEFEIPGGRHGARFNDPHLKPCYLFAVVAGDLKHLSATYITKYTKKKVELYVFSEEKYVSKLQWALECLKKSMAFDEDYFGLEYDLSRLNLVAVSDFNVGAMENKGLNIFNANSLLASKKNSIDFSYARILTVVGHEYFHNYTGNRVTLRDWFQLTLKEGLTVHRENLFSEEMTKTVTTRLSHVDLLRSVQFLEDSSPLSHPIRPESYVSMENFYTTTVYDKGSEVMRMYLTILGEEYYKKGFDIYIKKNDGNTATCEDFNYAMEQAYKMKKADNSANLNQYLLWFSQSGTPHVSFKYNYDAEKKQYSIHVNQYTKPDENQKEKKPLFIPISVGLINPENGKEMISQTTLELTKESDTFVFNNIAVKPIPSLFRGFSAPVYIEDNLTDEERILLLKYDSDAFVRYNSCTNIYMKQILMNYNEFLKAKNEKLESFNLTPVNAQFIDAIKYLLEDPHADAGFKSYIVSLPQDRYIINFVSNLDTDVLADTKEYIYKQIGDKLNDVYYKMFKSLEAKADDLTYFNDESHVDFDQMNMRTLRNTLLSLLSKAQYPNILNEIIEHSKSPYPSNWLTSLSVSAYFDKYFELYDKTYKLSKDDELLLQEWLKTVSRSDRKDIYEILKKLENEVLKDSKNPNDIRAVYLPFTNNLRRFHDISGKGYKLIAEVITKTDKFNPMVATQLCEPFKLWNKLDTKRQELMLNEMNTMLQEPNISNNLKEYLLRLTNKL

Q: How did the inhibition turn out when `COc1ccc(-c2nc3n(n2)C(c2ccccc2Cl)C(C(N)=O)=C(C)N3)cc1` (stereo unspecified) was run?
A: The inhibition was 9.41% (inactive).

Q: Which inhibition does the source give for `Cc1[nH]nc2c1C(c1ccc(-c3ccccc3C#N)o1)C(C#N)=C(N)O2` (stereo unspecified) here?
A: The inhibition was 23.4% (active).

Q: `O=C(Cc1c[nH]c2ccccc12)N/N=C/c1ccccc1O` was tested. Which inhibition did it give?
A: Its inhibition is 20.7% (inactive).

Q: How did the inhibition turn out when `Cc1c(CCC(=O)O)c(=O)oc2cc(O)ccc12` was run?
A: Its inhibition is 18.6% (inactive).

Q: For `O=C(CSc1nnc(SCc2ccccc2)s1)N/N=C/c1ccc(Cl)cc1Cl`, which inhibition is on record?
A: The inhibition was 5.23% (inactive).

Q: `CCC(=O)NC(=S)NNC(=O)COc1ccc(Br)cc1` was tested. Which inhibition did it give?
A: Its inhibition is -1.75% (inactive).

Q: `Cc1cccc(NC(=O)N2CCC(c3nc4ccccc4o3)CC2)c1` was tested. Which inhibition did it give?
A: Its inhibition is 10% (inactive).

Q: With `COCc1[nH]nc2c1C(c1ccsc1)C(C#N)=C(N)O2` (stereo unspecified) as the compound, how does the inhibition read?
A: Its inhibition is 1.23% (inactive).

Q: Which inhibition does the source give for `Cc1nc2ccccc2c2oc(C(=O)N3CCN(C4CCCCC4)CC3)cc12` here?
A: The inhibition was 0.64% (inactive).

Q: For `COc1ccc(S(=O)(=O)Nc2cc([N+](=O)[O-])ccc2OC)cc1`, which inhibition is on record?
A: The inhibition was 14.5% (inactive).

Q: `C/C(CC(=O)Nc1ccccc1C)=N\NC(=O)Cc1csc(N)n1` was tested. Which inhibition did it give?
A: Its inhibition is 5.41% (inactive).

Q: `Cc1cc2ccccc2nc1SCC(=O)N1CCCC1` was tested. Which inhibition did it give?
A: Its inhibition is 11.8% (inactive).

Q: With `Cc1ccc(-c2cn3cccnc3n2)cc1NC(=O)c1ccc(Br)o1` as the compound, how does the inhibition read?
A: Its inhibition is 24.6% (active).

Q: `CCCOc1ccc(C(=O)Nc2ccc(S(=O)(=O)Nc3onc(C)c3C)cc2)cc1` was tested. Which inhibition did it give?
A: Its inhibition is -1.24% (inactive).

Q: For `O=C(O)CSc1nc(-c2cccs2)cc(C(F)(F)F)n1`, which inhibition is on record?
A: The inhibition was -2.67% (inactive).

Q: For `C=CCn1c(SCc2nc3ccccc3c(=O)[nH]2)nc2scc(C3CC3)c2c1=O`, which inhibition is on record?
A: Its inhibition is 1.15% (inactive).

Q: `C/C(=N/OCO/N=C(\C)c1ccccc1F)c1ccccc1F` was tested. Which inhibition did it give?
A: The inhibition was 1.08% (inactive).

Q: For `CC(C)CNc1nc(S(=O)(=O)c2ccccc2)c(Cl)s1`, which inhibition is on record?
A: The inhibition was -9.9% (inactive).

Q: Which inhibition does the source give for `COc1ccc(OC)c(C2CC(c3c(-c4ccccc4)c4cc(Cl)ccc4[nH]c3=O)=NN2S(C)(=O)=O)c1` (stereo unspecified) here?
A: Its inhibition is 6.89% (inactive).

Q: Which inhibition does the source give for `N#Cc1c(N)sc(=S)c2c1CCCCC2` here?
A: Its inhibition is 23.8% (active).

Q: `CCOc1cc(C2C3=C(CCCC3=O)N(C)C3=C2C(=O)CCC3)cc(Cl)c1O` was tested. Which inhibition did it give?
A: Its inhibition is 18.7% (inactive).

Q: With `O=C1OC(/C(=C\Nc2ccc(F)cc2F)[N+](=O)[O-])c2ccccc21` (stereo unspecified) as the compound, how does the inhibition read?
A: The inhibition was 8.86% (inactive).

Q: For `COc1ccc(NC(=O)Nc2cccc(Cl)c2Cl)c(OC)n1`, which inhibition is on record?
A: Its inhibition is 4.95% (inactive).

Q: `CC1Cc2cc(/C(O)=C3\C(=O)C(=O)N(CCN(C)C)C3c3ccccc3F)ccc2O1` (stereo unspecified) was tested. Which inhibition did it give?
A: The inhibition was -2.37% (inactive).

Q: Which inhibition does the source give for `Cc1ccc(C(NC(=O)N2CCN(C)CC2)C(Cl)Cl)cc1F` (stereo unspecified) here?
A: Its inhibition is 0.01% (inactive).

Q: `O=C(O)CCc1ccc(-c2ccccc2)n1NC(=O)c1ccco1` was tested. Which inhibition did it give?
A: The inhibition was 3.09% (inactive).

Q: `Cc1c(C(c2ccccc2O)c2c(C)n(C)n(-c3ccccc3)c2=O)c(=O)n(-c2ccccc2)n1C` was tested. Which inhibition did it give?
A: Its inhibition is -0.33% (inactive).

Q: Which inhibition does the source give for `CC(=O)NNC(=S)NCCc1ccccc1` here?
A: Its inhibition is 6.55% (inactive).

Q: How did the inhibition turn out when `CCc1nnc(NC(=O)c2ccc3ccccc3n2)s1` was run?
A: The inhibition was 18.2% (inactive).

Q: Which inhibition does the source give for `Cc1ccc(N2C(=O)CCC2(C(N)=O)c2ccccc2)cc1` (stereo unspecified) here?
A: Its inhibition is -0.36% (inactive).

Q: Which inhibition does the source give for `Cc1ccc2nc(N3C(=O)C(O)=C(C(=O)c4cc5ccccc5o4)C3c3cccs3)sc2c1` (stereo unspecified) here?
A: Its inhibition is 10.6% (inactive).

Q: With `O=C(CNC(=O)c1ccc(S(=O)(=O)N2CCCC2)cc1)N/N=C/c1ccc(Cl)cc1` as the compound, how does the inhibition read?
A: Its inhibition is 3.87% (inactive).

Q: With `Cc1cc(C)n(-c2ccc(C(=O)OCC(=O)c3c(N)n(C)c(=O)n(C)c3=O)cc2)n1` as the compound, how does the inhibition read?
A: Its inhibition is 4.93% (inactive).

Q: With `COc1cccc(CNC(=O)C2CCN(S(=O)(=O)c3cccs3)CC2)c1` as the compound, how does the inhibition read?
A: The inhibition was 10.2% (inactive).

Q: `CC1CCCC(C)N1NC(=O)c1cccc(S(=O)(=O)N2CCc3ccccc32)c1` (stereo unspecified) was tested. Which inhibition did it give?
A: The inhibition was 1.3% (inactive).

Q: How did the inhibition turn out when `COc1ccccc1NS(=O)(=O)c1ccc(Cl)c(NC(=S)NC(=O)C2CCCC2)c1` was run?
A: Its inhibition is 6.44% (inactive).

Q: `COc1cccc(NC(=O)C2CCCN2C(=O)Nc2cccc(F)c2)c1` (stereo unspecified) was tested. Which inhibition did it give?
A: The inhibition was 14.7% (inactive).

Q: For `COC(=O)Cc1cc(=O)oc2cc(OC)ccc12`, which inhibition is on record?
A: The inhibition was 1.65% (inactive).

Q: `Cc1ccn2c(NCc3ccc4c(c3)OCO4)c(-c3ccc(O)cc3)nc2c1` was tested. Which inhibition did it give?
A: Its inhibition is 3.37% (inactive).

Q: With `COC(=O)COc1ccc(=O)n(-c2ccccc2)n1` as the compound, how does the inhibition read?
A: Its inhibition is 2.11% (inactive).

Q: With `Cc1cc(C)n(-c2nc3ccccc3nc2N2CCCCCC2)n1` as the compound, how does the inhibition read?
A: Its inhibition is 5.75% (inactive).

Q: For `CC(=O)NC(C)CCc1ccccc1` (stereo unspecified), which inhibition is on record?
A: Its inhibition is -2.08% (inactive).

Q: How did the inhibition turn out when `Cc1cc2cc(C#N)c(NCCNC(=S)NCCCN3CCOCC3)nc2cc1C` was run?
A: The inhibition was 11% (inactive).

Q: For `CC(C)CNS(=O)(=O)c1ccc(CCC(=O)Nc2ccc3c(c2)OCCO3)cc1`, which inhibition is on record?
A: Its inhibition is 9.09% (inactive).

Q: Which inhibition does the source give for `O=C(N/N=C/c1cccnc1)c1ccccc1OCc1ccc(Cl)cc1` here?
A: Its inhibition is -4.49% (inactive).

Q: Which inhibition does the source give for `Cc1cccc(N(CC(=O)NC2CCCC2)C(=O)CS(=O)CC(=O)Nc2ccc3c(c2)OCO3)c1C` (stereo unspecified) here?
A: Its inhibition is 6.68% (inactive).
